In PubChem BioAssay AID1159580 (chemical genetic matrix, 2015):
The campaign covered roughly 5,500 compounds. About 2,000 (36%) were called active. Inconclusive results (about 18%) are left out. No stated cut-off is given here; in the data, active means normalized growth mostly below about 0.91 (no sharp cut-off); inconclusive means no clear call, values can overlap the other calls; inactive means mostly above about 0.92. The list shows a part of the results.

Experiment: chemical genetic growth profiling, strain panel (AID 1159580);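 further: tested at 20 µM; growth read once vehicle control cultures reached saturation at 30 °C; 1 = growth at the plate median or of vehicle wells; lower values mean less growth of the strain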
Conditions: growth OD
[1] = S. cerevisiae deletion strains, locus YAL013W, strain DEP1, hits give low values
[2] = S. cerevisiae deletion strains, locus YBR229C, strain ROT2, hits give low values
[3] = S. cerevisiae deletion strains, locus YDL101C, strain DUN1, hits give low values
[4] = S. cerevisiae deletion strains, locus YDL134C, strain PPH21, hits give low values
[5] = S. cerevisiae deletion strains, locus YDR150W, strain NUM1, hits give low values
[6] = S. cerevisiae deletion strains, locus YEL061C, strain CIN8, hits give low values
[7] = S. cerevisiae deletion strains, locus YGR078C, strain PAC10, hits give low values
[8] = S. cerevisiae deletion strains, locus YHR030C, strain SLT2, hits give low values
[9] = S. cerevisiae deletion strains, locus YHR087W, strain rtc3, hits give low values
[10] = S. cerevisiae deletion strains, locus YJR043C, strain POL32, hits give low values
[11] = S. cerevisiae deletion strains, locus YJR075W, strain HOC1, hits give low values
[12] = S. cerevisiae deletion strains, locus YLR039C, strain RIC1, hits give low values
[13] = S. cerevisiae deletion strains, locus YLR058C, strain SHM2 (second series), hits give low values
[14] = S. cerevisiae deletion strains, locus YLR085C, strain ARP6, hits give low values
[15] = S. cerevisiae deletion strains, locus YLR262C, strain YPT6, hits give low values
[16] = S. cerevisiae deletion strains, locus YML094W, strain GIM5, hits give low values
[17] = S. cerevisiae deletion strains, locus YMR219W, strain ESC1, hits give low values
[18] = S. cerevisiae deletion strains, locus YMR263W, strain SAP30, hits give low values
[19] = S. cerevisiae deletion strains, locus YNL153C, strain GIM3, hits give low values
[20] = S. cerevisiae deletion strains, locus YNL298W, strain CLA4 (second series), hits give low values
[21] = S. cerevisiae deletion strains, locus YNL322C, strain KRE1, hits give low values
[22] = S. cerevisiae deletion strains, locus YNR030W, strain Alg12, hits give low values
[23] = S. cerevisiae deletion strains, locus YPL055C, strain LGE1, hits give low values
[24] = S. cerevisiae deletion strains, locus YPL241C, strain CIN2, hits give low values
[25] = S. cerevisiae deletion strains, locus YPR135W, strain CTF4, hits give low values
[26] = S. cerevisiae strains, strain wild type, hits give low values
[27] = S. cerevisiae deletion strains, locus YAR019C, strain CDC15, hits give low values
[28] = S. cerevisiae deletion strains, locus YBL105C, strain PKC1, hits give low values
[29] = S. cerevisiae deletion strains, locus YBR135W, strain CKS1, hits give low values
[30] = S. cerevisiae deletion strains, locus YBR136W, strain MEC1, hits give low values
[31] = S. cerevisiae deletion strains, locus YBR160W, strain CDC28, hits give low values
[32] = S. cerevisiae deletion strains, locus YDL017W, strain CDC7, hits give low values
[33] = S. cerevisiae deletion strains, locus YDL028C, strain MPS1, hits give low values
[34] = S. cerevisiae deletion strains, locus YDL108W, strain KIN28, hits give low values
[35] = S. cerevisiae deletion strains, locus YDL132W, strain cdc53, hits give low values
[36] = S. cerevisiae deletion strains, locus YDL214C, strain PRR2, hits give low values
[37] = S. cerevisiae deletion strains, locus YDR052C, strain DBF4, hits give low values
[38] = S. cerevisiae deletion strains, locus YDR054C, strain cdc34, hits give low values
[39] = S. cerevisiae deletion strains, locus YDR226W, strain ADK1, hits give low values
[40] = S. cerevisiae deletion strains, locus YDR477W, strain SNF1, hits give low values
[41] = S. cerevisiae deletion strains, locus YER123W, strain YCK3, hits give low values
[42] = S. cerevisiae deletion strains, locus YER133W, strain GLC7, hits give low values
[43] = S. cerevisiae deletion strains, locus YFL009W, strain cdc4, hits give low values
[44] = S. cerevisiae deletion strains, locus YFL029C, strain CAK1, hits give low values
[45] = S. cerevisiae deletion strains, locus YFR003C, strain YPI1, hits give low values
[46] = S. cerevisiae deletion strains, locus YFR019W, strain FAB1, hits give low values
[47] = S. cerevisiae deletion strains, locus YFR028C, strain CDC14, hits give low values
[48] = S. cerevisiae deletion strains, locus YGR040W, strain KSS1, hits give low values
[49] = S. cerevisiae deletion strains, locus YGR052W, strain FMP48, hits give low values
[50] = S. cerevisiae deletion strains, locus YGR092W, strain DBF2, hits give low values
[51] = S. cerevisiae deletion strains, locus YHR079C, strain IRE1, hits give low values
[52] = S. cerevisiae deletion strains, locus YHR082C, strain KSP1, hits give low values
[53] = S. cerevisiae deletion strains, locus YHR205W, strain SCH9, hits give low values
[54] = S. cerevisiae deletion strains, locus YIL147C, strain SLN1, hits give low values
[55] = S. cerevisiae deletion strains, locus YJL095W, strain BCK1, hits give low values
[56] = S. cerevisiae deletion strains, locus YJL128C, strain PBS2, hits give low values
[57] = S. cerevisiae deletion strains, locus YJL157C, strain FAR1, hits give low values
[58] = S. cerevisiae deletion strains, locus YJR016C, strain ILV3, hits give low values
[59] = S. cerevisiae deletion strains, locus YJR066W, strain TOR1 (second series), hits give low values
[60] = S. cerevisiae deletion strains, locus YJR066W, strain TOR1, hits give low values
[61] = S. cerevisiae deletion strains, locus YKL048C, strain ELM1, hits give low values
[62] = S. cerevisiae deletion strains, locus YKL067W, strain YNK1, hits give low values
[63] = S. cerevisiae deletion strains, locus YKL101W, strain HSL1, hits give low values
[64] = S. cerevisiae deletion strains, locus YKL193C, strain SDS22, hits give low values
[65] = S. cerevisiae deletion strains, locus YKL203C, strain TOR2, hits give low values
[66] = S. cerevisiae deletion strains, locus YLR113W, strain HOG1, hits give low values
[67] = S. cerevisiae deletion strains, locus YLR133W, strain CKI1, hits give low values
[68] = S. cerevisiae deletion strains, locus YLR403W, strain SFP1, hits give low values
[69] = S. cerevisiae deletion strains, locus YML070W, strain DAK1, hits give low values
[70] = S. cerevisiae deletion strains, locus YMR001C, strain CDC5, hits give low values
[71] = S. cerevisiae deletion strains, locus YMR205C, strain PFK2 (second series), hits give low values
[72] = S. cerevisiae deletion strains, locus YMR277W, strain FCP1, hits give low values
[73] = S. cerevisiae deletion strains, locus YNL006W, strain LST8, hits give low values
[74] = S. cerevisiae deletion strains, locus YNL020C, strain ARK1, hits give low values
[75] = S. cerevisiae deletion strains, locus YNL161W, strain CBK1, hits give low values
[76] = S. cerevisiae deletion strains, locus YNL183C, strain NPR1, hits give low values
[77] = S. cerevisiae deletion strains, locus YNL207W, strain RIO2, hits give low values
[78] = S. cerevisiae deletion strains, locus YNL222W, strain SSU72, hits give low values
[79] = S. cerevisiae deletion strains, locus YNL307C, strain MCK1 (second series), hits give low values
[80] = S. cerevisiae deletion strains, locus YOL078W, strain AVO1, hits give low values
[81] = S. cerevisiae deletion strains, locus YOL136C, strain PFK27, hits give low values
[82] = S. cerevisiae deletion strains, locus YOR061W, strain CKA2, hits give low values
[83] = S. cerevisiae deletion strains, locus YOR119C, strain RIO1, hits give low values
[84] = S. cerevisiae deletion strains, locus YOR231W, strain MKK1, hits give low values
[85] = S. cerevisiae deletion strains, locus YOR329C, strain SCD5, hits give low values
[86] = S. cerevisiae deletion strains, locus YPL031C, strain PHO85, hits give low values
[87] = S. cerevisiae deletion strains, locus YPL153C, strain RAD53, hits give low values
[88] = S. cerevisiae deletion strains, locus YPL204W, strain HRR25, hits give low values
[89] = S. cerevisiae deletion strains, locus YPL209C, strain IPL1, hits give low values
[90] = S. cerevisiae deletion strains, locus YPL256C, strain CLN2, hits give low values
[91] = S. cerevisiae deletion strains, locus YPR025C, strain CCL1, hits give low values
[92] = S. cerevisiae deletion strains, locus YPR106W, strain ISR1, hits give low values
[93] = S. cerevisiae deletion strains, locus YPR111W, strain DBF20, hits give low values
[94] = S. cerevisiae deletion strains, strain NNK1, hits give low values
[95] = S. cerevisiae deletion strains, strain TSCII, hits give low values

Measured: normalized growth

COc1ccc(OC)c(CNC(=O)Cc2cccs2)c1
inactive: [1] 1.01 | [2] 1.03 | S. cerevisiae deletion strains, locus YCL061C, strain MRC1, hits give low values 1.03 | [3] 1.05 | [4] 0.997 | [5] 0.993 | [6] 0.995 | [7] 1.04 | [8] 1.04 | [9] 0.952 | [10] 1.03 | [11] 0.998 | [12] 1.04 | [13] 0.988 | [14] 0.994 | [15] 1.01 | [16] 0.962 | [17] 0.996 | [18] 1.01 | [19] 1.03 | [20] 1 | [21] 1 | [22] 1 | [23] 0.961 | [24] 0.983 | [25] 1.06 | [26] 1.01

COc1ccc(Br)c(C(=O)/C(C#N)=C/c2cccs2)c1
inactive: [28] 0.94 | [29] 0.903 | [30] 0.922 | [31] 0.921 | [32] 0.921 | [33] 0.909 | [34] 0.904 | [37] 0.929 | [39] 0.908 | [45] 0.918 | [47] 0.913 | [54] 0.919 | [56] 0.874 | [58] 0.915 | [70] 0.921 | [77] 0.917 | [85] 0.929 | [89] 0.926 | [91] 0.914 | [93] 0.935
active: [27] 0.765 | [3] 0.676 | [35] 0.871 | [36] 0.221 | [38] 0.696 | [40] 0.197 | [41] 0.122 | [42] 0.187 | [43] 0.861 | [44] 0.724 | [46] 0.149 | [48] 0.229 | [49] 0.205 | [50] 0.178 | [8] 0.125 | [51] 0.132 | [52] 0.15 | [53] 0.0479 | [55] 0.146 | [57] 0.181 | [59] 0.252 | [60] 0.146 | [61] 0.234 | [62] 0.262 | [63] 0.307 | [64] 0.787 | [65] 0.2 | [66] 0.23 | [67] 0.224 | [68] 0.081 | [69] 0.177 | [71] 0.287 | [72] 0.814 | [73] 0.875 | [74] 0.22 | [75] 0.836 | [76] 0.151 | [78] 0.861 | [79] 0.169 | [80] 0.722 | [81] 0.139 | [82] 0.344 | [83] 0.249 | [84] 0.187 | [86] 0.179 | [87] 0.198 | [88] 0.189 | [90] 0.16 | [92] 0.886 | [94] 0.676 | [95] 0.736

Cc1ccc(NC(=O)CC#N)c(C)c1
inactive: [1] 1.01 | [2] 1 | [3] 0.979 | [4] 1.01 | [5] 0.895 | [6] 1.03 | [7] 1.01 | S. cerevisiae deletion strains, locus YGR229C, strain SMI1, hits give low values 0.986 | [8] 0.959 | [9] 0.995 | [10] 0.96 | [11] 1.04 | S. cerevisiae deletion strains, locus YKL190W, strain CNB1, hits give low values 0.998 | [12] 0.974 | [13] 1 | [14] 1.05 | [15] 0.973 | [16] 1.04 | [17] 1.02 | [18] 0.998 | S. cerevisiae deletion strains, locus YMR307W, strain GAS1, hits give low values 1.03 | [19] 1.01 | [20] 0.988 | [21] 1.01 | [22] 1.02 | S. cerevisiae deletion strains, locus YOL006C, strain TOP1, hits give low values 0.951 | [23] 1.1 | [24] 1.03 | [25] 1.01 | [26] 0.976

O=C(Nc1ccc(SC(F)(F)F)cc1)Nc1ccc(Oc2cccc(C(F)(F)F)c2)nc1
active: [8] 0.769
inactive: [27] 0.995 | [28] 0.989 | [29] 0.992 | [30] 0.987 | [31] 0.992 | [32] 0.996 | [33] 0.988 | [3] 0.997 | [34] 0.993 | [35] 0.995 | [36] 0.941 | [37] 0.996 | [38] 0.994 | [39] 0.987 | [40] 0.982 | [41] 0.949 | [42] 0.95 | [43] 0.988 | [44] 0.996 | [45] 0.991 | [46] 0.921 | [47] 0.999 | [48] 0.975 | [49] 0.973 | [50] 0.995 | [51] 0.883 | [52] 1.05 | [53] 0.957 | [54] 0.994 | [55] 0.975 | [56] 0.946 | [57] 0.937 | [58] 1 | [59] 1.02 | [60] 1.02 | [61] 0.972 | [62] 0.956 | [63] 0.949 | [64] 1 | [65] 0.991 | [66] 0.873 | [67] 0.954 | [68] 0.977 | [69] 0.964 | [70] 0.996 | [71] 0.974 | [72] 0.996 | [73] 0.989 | [74] 0.947 | [75] 0.984 | [76] 1.01 | [77] 0.996 | [78] 0.991 | [79] 0.884 | [80] 1 | [81] 0.907 | [82] 0.983 | [83] 1.03 | [84] 0.958 | [85] 0.984 | [86] 0.97 | [87] 0.99 | [88] 0.958 | [89] 0.992 | [90] 0.897 | [91] 0.988 | [92] 0.992 | [93] 0.972 | [94] 0.999 | [95] 1
